Values without a mark were called inactive. Results filed as inconclusive are left out. The source made the active and inactive calls. Unless noted, calls come from the whole dose curve; as a rule, active = well fitted curve in the direction sought with a large enough effect in the repeat runs; inconclusive = weak or mixed curves; inactive = no such curve, though single readings can be large; an effect the other way counts as inactive or inconclusive.

The nature of experiment [1]: qHTS assay to identify small molecule antagonists of the estrogen related receptor (ERR) signaling pathway from Tox21 library - cell viability counter screen (AID 1224834). Note: nearly all actives have a fitted effect of over 30% in size. Note: potency is the fitted concentration of half-maximal effect. A digest of the protocol: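 Cytotoxicity of test substances is gauged in the same ERR cells used for the antagonist screen, after 17.5 h of compound treatment at 37 C, by CellTiter-Fluor fluorescence measured after 30 min.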
(In general: In qHTS, concentration-response curves come from the screen itself.)

Experiment [2] addresses Luciferin 4-monooxygenase (Photinus pyralis) (UniProt P08659). The experiment is described as follows: qHTS assay to identify small molecule inhibitors of firefly luciferase (AID 1224835). Note: nearly all actives have a fitted effect of over 25% in size. An outline of the steps: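 Inhibition of purified Photinus luciferase is measured by luminescence. Substrate levels (D-luciferin, ATP) sit at their KM values. Each compound is tested in a concentration series.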

Experiment [3] is described as follows: qHTS assay to identify small molecule agonists of the constitutive androstane receptor (CAR) signaling pathway - cell viability counter screen (AID 1224836). Note: nearly all actives have a fitted effect of over 45% in size. Note: potency is the fitted concentration of half-maximal effect. An outline of the steps: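 Cell viability multiplexed with the CAR agonist screen: CellTiter-Fluor fluorescence after 23 hr at 37 C. HepG2-CYP2B6-hCAR cells got compounds at 15 concentrations with PK11195 at 0.75 uM final.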

Experiment [4] in a line: qHTS assay to identify small molecule antagonists of the constitutive androstane receptor (CAR) signaling pathway - cell viability counter screen (AID 1224837). Note: nearly all actives have a fitted effect of over 45% in size. Note: potency is the fitted concentration of half-maximal effect. An outline of the steps: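 Multiplexed cytotoxicity read-out for the CAR antagonist screen: double-stable HepG2-CYP2B6-hCAR cells co-treated with 50 nM CITCO (final) and compound over 15 concentrations, incubated 23 hr, then assessed by CellTiter-Fluor fluorescence.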

Experiment [5] addresses Nuclear receptor subfamily 1 group I member 3 (Homo sapiens) (UniProt Q14994). In words: qHTS assay to identify small molecule antagonists of the constitutive androstane receptor (CAR) signaling pathway (AID 1224838). Note: nearly all actives have a fitted effect of over 40% in size. Note: potency is the fitted concentration of half-maximal effect. An outline of the steps: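 Compounds were titrated across 15 concentrations onto HepG2 cells double-stably expressing hCAR and a CYP2B6-2.2kb reporter, together with 50 nM CITCO (final). After 24 h at 37 C, luciferase activity was measured by luminescence.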

Experiment [6] shares this target. The experiment is described as follows: qHTS assay to identify small molecule agonists of the constitutive androstane receptor (CAR) signaling pathway (AID 1224839). Note: nearly all actives have a fitted effect of over 15% in size. A digest of the protocol:
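Luminescent ONE-Glo read-out after 24 hr, 37 C exposure of double-stable HepG2-CYP2B6-hCAR reporter cells to a 15-point compound series, in the presence of 0.75 uM PK11195 (final).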

Experiment [7] is described as follows: qHTS assay to identify small molecule antagonists of the estrogen related receptor signaling pathway with the pleiotropic PPARgamma coactivator (PGC) from Tox21 10K library - cell viability counter screen (AID 1224840; active = well fitted cell-killing curve with a large enough effect in the repeat runs, not every such curve was filed as active; note: nearly all actives have a fitted effect of over 40% in size; note: potency is the fitted concentration of half-maximal effect). An outline of the steps:
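Step one, plate 2,000 PGC/ERR cells per well; step two, incubate 6 h at 37 C/5% CO2; step three, pin-transfer compounds; step four, incubate 17.5 h; step five, add CellTiter-Fluor and read fluorescence after 30 min.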

Experiment [8] in a line: qHTS assay to identify small molecule antagonists of the estrogen related receptor signaling pathway with the pleiotropic PPARgamma coactivator (PGC) from Tox21 10K library (AID 1224841; call rule not given here; note: actives are mostly falling curves and most rising ones were filed inactive; nearly all actives have a fitted effect of over 50% in size; note: potency is the fitted concentration of half-maximal effect). A digest of the protocol:
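Antagonism in this quantitative HTS is taken from loss of luciferase signal in PGC/ERR cells. Cells (2,000/well) are treated with compounds in DMSO after a 6 h settling period and read by One-Glo luminescence after 18 h.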

A short description of experiment [9]: qHTS assay to identify small molecule agonists of the estrogen related receptor signaling pathway with the pleiotropic PPARgamma coactivator (PGC) from Tox21 10K library (AID 1224842). Note: nearly all actives have a fitted effect of over 15% in size. A digest of the protocol: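 Luminescence from One-Glo (30 min, room temperature) measured after PGC/ERR cells had 18 h at 37 C with pinned compound (23 nL in DMSO). Cells had been seeded at 2,000 per well and pre-incubated 6 h.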

In experiment [10] the target is Thyrotropin receptor (Homo sapiens) (UniProt P16473). The experiment is described as follows: qHTS assay to identify small molecule agonists of the thyroid stimulating hormone receptor (TSHR) signaling pathway (AID 1224843; calls by dose curve; note: nearly all actives have a fitted effect of over 45% in size). An outline of the steps: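 HEK293 cells stably bearing the thyrotropin receptor were plated at 800 cells/well and challenged with compound (30 min, RT). Accumulated cAMP was quantified via cAMP-d2 competing for cryptate-tagged antibody.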
Chain of Thyrotropin receptor (Homo sapiens) (P16473 whole entry, looked up): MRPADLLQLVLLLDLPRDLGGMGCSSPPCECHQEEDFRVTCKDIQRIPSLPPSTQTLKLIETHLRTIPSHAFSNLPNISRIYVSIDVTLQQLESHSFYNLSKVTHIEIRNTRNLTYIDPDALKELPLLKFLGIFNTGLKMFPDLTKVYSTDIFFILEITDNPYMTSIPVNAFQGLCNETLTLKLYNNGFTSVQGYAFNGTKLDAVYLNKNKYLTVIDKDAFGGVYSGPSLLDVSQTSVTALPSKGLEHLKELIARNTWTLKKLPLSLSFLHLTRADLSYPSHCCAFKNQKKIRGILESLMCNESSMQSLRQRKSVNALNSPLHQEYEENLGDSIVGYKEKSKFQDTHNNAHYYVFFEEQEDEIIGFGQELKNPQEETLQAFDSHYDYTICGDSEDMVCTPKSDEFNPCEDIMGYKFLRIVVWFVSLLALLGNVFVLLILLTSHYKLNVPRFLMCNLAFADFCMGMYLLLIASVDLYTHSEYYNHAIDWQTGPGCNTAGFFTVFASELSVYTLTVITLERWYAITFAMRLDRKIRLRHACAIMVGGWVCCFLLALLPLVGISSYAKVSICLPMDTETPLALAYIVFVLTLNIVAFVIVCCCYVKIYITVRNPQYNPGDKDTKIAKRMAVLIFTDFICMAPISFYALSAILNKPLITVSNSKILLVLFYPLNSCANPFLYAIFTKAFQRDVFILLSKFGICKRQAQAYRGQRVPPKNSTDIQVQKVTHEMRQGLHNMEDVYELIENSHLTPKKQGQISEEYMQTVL

Experiment [11] in a line: qHTS assay to identify small molecule agonists of H2AX (AID 1224845; active = well fitted activation curve with a large enough effect in the signal ratio in the repeat runs, not every such curve was filed as active; the % refers to the signal ratio; note: potency is the fitted concentration of half-maximal effect). A digest of the protocol:
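Phospho-H2AX Ser139 measured by HTRF (ex 320 nm; em 665 and 620 nm) after 24 hr antibody incubation. Compounds, 15 concentrations, 0.76% DMSO, were applied to CHO-K1 cells for 3hr at 37C before lysis.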

Experiment [12] is described as follows: qHTS assay to identify small molecule agonists of the hypoxia (HIF-1) signaling pathway (AID 1224846; active = well fitted activation curve with a large enough effect in the signal ratio in the repeat runs, not every such curve was filed as active; the % refers to the signal ratio). An outline of the steps: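 Steps: seed ME-180 HRE-bla cells (2,000/well, 0.5% dialyzed FBS); incubate 5 hrs at 37C; pin-transfer compounds or DMSO; incubate 17 hrs; add LiveBLAzer B/G substrate CCF4-AM; measure reporter activation by FRET.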
Experiment [13] can be described thus: qHTS assay to identify small molecule agonists of H2AX - cell viability counter screen (AID 1224847; calls by dose curve; note: nearly all actives have a fitted effect of over 30% in size; note: potency is the fitted concentration of half-maximal effect;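 for activity change, negative = cytotoxicity: wild-type CHO-K1 cells; top concentration of the series differs between compounds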). A digest of the protocol:
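Counter-screen for viability: CellTiter-Glo ATP luminescence read after 3 h compound treatment (15-point titration, 0.76% DMSO final) of CHO-K1 cells at 37C, with 30 min room-temperature reagent incubation.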

The nature of experiment [14]: qHTS assay to identify small molecule antagonists of the estrogen related receptor (ERR) signaling pathway from Tox21 library (AID 1224848). Note: nearly all actives have a fitted effect of over 50% in size. Note: potency is the fitted concentration of half-maximal effect. A digest of the protocol: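 Reading was by luminescence 30 min after ONE-Glo addition. Before that, ERR cells at 2,000 per well had rested 6 h at 37 C/5% CO2 and then received pin-tooled compounds in DMSO for 18 h at 37 C.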
Experiment [15] in a line: qHTS RealTime-Glo MT Cell Viability Assay in HepG2 cells - 24 hour (AID 1224867). Note: nearly all actives have a fitted effect of over 50% in size. Note: potency is the fitted concentration of half-maximal effect. A digest of the protocol:
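Compound treatment began 5 h after plating HepG2 cells (600/well) with NanoLuc luciferase and prosubstrate. Plates stayed at 37 C for 40 h; luminescence was captured at six time points, 0 h through 40 h.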

A short description of experiment [16]: A CellTox Green Cytotoxicity Assay to monitor cytotoxicity in HEK293 cells - 0 hour (AID 1224869). Note: nearly all actives have a fitted effect of over 50% in size. An outline of the steps:
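Cytotoxicity was tracked continuously in HEK293 cells by a DNA-binding dye excluded from viable cells. Compounds were transferred in DMSO 5 h after seeding; fluorescence was recorded at intervals up to 40 h.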

Experiment [17] in a line: qHTS RealTime-Glo MT Cell Viability Assay in HepG2 cells - 40 hour (AID 1224870). Note: nearly all actives have a fitted effect of over 50% in size. A digest of the protocol: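 Real-time viability: cells seeded at 600 per well together with NanoLuc and cell-permeant prosubstrate, compounds added after 5 h incubation. Luminescence tracked at 0, 8, 16, 24, 32 and 40 h of exposure.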
A short description of experiment [18]: qHTS assay to identify small molecule agonists of the hypoxia (HIF-1) signaling pathway - cell viability counter screen (AID 1224844; calls by dose curve; note: nearly all actives have a fitted effect of over 50% in size; note: potency is the fitted concentration of half-maximal effect). A digest of the protocol: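 Tox21 10K compounds were added to HRE-bla ME-180 cells (0.5% dialyzed FBS) and incubated 17 hrs at 37C; ATP-based CellTiter-Glo luminescence then reported cell viability in the same wells.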
Experiment [19] is described as follows: qHTS assay to identify small molecule agonists of the estrogen related receptor (ERR) signaling pathway from Tox21 library (AID 1224849; calls by dose curve; note: nearly all actives have a fitted effect of over 15% in size). Particulars: ERR reporter cell line, ONE-Glo luciferase, 18 h; at 92.4 µM (top of the series) unless noted. An outline of the steps:
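Agonist signal is luciferase luminescence from an ERR reporter cell line treated 18 h at 37 C with DMSO-dissolved compounds, read 30 min after ONE-Glo addition at room temperature.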

Experiment [20] is described as follows: qHTS RealTime-Glo MT Cell Viability Assay in HEK293 cells - 32 hour (AID 1224868). For activity change, negative = cytotoxic: top concentration of the series differs between compounds. Note: nearly all actives have a fitted effect of over 50% in size. Note: potency is the fitted concentration of half-maximal effect. An outline of the steps: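 Quantitative high-throughput screen of the Tox21 10K library in HEK293: cells and RealTime-Glo reagents plated together, compound added at 5 h, luminescence monitored through 40 h at 37 C.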
% is set by controls: 0 for no effect and ±100 for the full control effect.

Chain of Nuclear receptor subfamily 1 group I member 3 (Homo sapiens) (Q14994 whole entry, looked up): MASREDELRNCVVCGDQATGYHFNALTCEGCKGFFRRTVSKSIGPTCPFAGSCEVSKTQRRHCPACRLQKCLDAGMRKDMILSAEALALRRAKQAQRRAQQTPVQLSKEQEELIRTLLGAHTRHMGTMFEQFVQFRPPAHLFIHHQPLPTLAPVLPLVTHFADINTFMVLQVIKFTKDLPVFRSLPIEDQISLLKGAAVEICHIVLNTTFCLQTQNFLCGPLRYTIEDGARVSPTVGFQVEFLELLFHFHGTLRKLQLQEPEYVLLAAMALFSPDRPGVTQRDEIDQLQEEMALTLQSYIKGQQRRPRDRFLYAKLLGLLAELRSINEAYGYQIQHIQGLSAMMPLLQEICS
Chain of Luciferin 4-monooxygenase (Photinus pyralis) (P08659 whole entry, looked up): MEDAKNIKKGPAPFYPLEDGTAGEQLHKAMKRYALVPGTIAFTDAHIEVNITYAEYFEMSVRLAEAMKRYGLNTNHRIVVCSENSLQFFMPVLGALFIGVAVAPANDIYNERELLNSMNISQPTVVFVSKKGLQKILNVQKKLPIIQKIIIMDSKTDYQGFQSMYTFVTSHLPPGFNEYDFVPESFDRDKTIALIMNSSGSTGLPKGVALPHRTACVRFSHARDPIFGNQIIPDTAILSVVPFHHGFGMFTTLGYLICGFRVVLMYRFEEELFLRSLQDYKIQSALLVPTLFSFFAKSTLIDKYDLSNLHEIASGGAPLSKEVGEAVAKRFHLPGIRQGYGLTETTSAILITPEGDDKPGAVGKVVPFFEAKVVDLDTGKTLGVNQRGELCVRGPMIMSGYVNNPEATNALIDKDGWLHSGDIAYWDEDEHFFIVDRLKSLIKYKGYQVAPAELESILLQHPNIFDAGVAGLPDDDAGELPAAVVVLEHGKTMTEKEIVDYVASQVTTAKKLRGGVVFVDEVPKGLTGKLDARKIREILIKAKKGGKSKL

In the case of `C=CCOC(N)=O`, the Potency result in experiment [1], in experiment [2], in [3], in experiment [4], in experiment [5] and in experiment [6] was “inactive” throughout. Further, the Potency result in [7], in [8], in [9], in experiment [10], in experiment [11] and in experiment [13] was “inactive” each time. In addition, the Potency entry in [14], in experiment [15], in [16] and in experiment [17] was “inactive” each time. Also, in experiment [12], the compound was called inactive.
With `Brc1c(Br)c(Br)c(Oc2c(Br)c(Br)c(Br)c(Br)c2Br)c(Br)c1Br`, the values for the viability change, negative = cytotoxic in experiment [1], in [3] and in [7] were 0.115% [at 19 µM], -2.08% [at 19 µM] and 10.1% [at 19 µM], respectively. Moreover, the activity change, negative = inhibition in experiment [2] is 1.46% [at 23.6 µM]. The activity change, negative = cytotoxicity in [4] was 5.53% [at 19 µM]; in experiment [18] it was 12% [at 15.8 µM]; in experiment [13] it was 2.26% [at 31.6 µM]; in experiment [15], -1.54% [at 15.8 µM]. For the same compound, the activity, negative = inhibition in experiment [5] is -4.8% [at 19 µM]; in experiment [8], 39.4% [at 19 µM]; in [14], 6.83% [at 19 µM]. For the same compound, the activation in experiment [6] is -0.206% [at 19 µM]; in [9], 1.27% [at 19 µM]; in [10] it was -5.88% [at 19 µM]; in experiment [12] it was 0.0203% [at 15.8 µM]. Besides, the activation (H2AX phosphorylation) in experiment [11] is -7.06% [at 31.6 µM]. Further, the activity change, positive = activation in experiment [19] is 3.27% [at 19 µM]. Besides, the activity change, negative = cytotoxic in experiment [20] is 5.03% [at 15.8 µM]. Also, the cytotoxicity in [16] was -1.03% [at 15.8 µM].
In the case of `O=C(CCl)Nc1ccccc1`, the Potency in [1] was 30.6 µM (active); in experiment [3] it was 48.6 µM (active); in experiment [4], 48.6 µM (active); in experiment [5] it was 54.5 µM (active); in [7] it was 24.3 µM (active); in [8], 8.63 µM (active). Further, the Potency in experiment [11] was 80 µM (active); in [14] it was 19.3 µM (active). For the same compound, the Potency result in experiment [2], in experiment [6], in experiment [9], in [10], in experiment [13] and in experiment [15] was “inactive” in each case. The Potency entry in experiment [16] and in experiment [17] was “inactive” each time.
On to `CC1(C)CN=C(NN=C(/C=C/c2ccc(C(F)(F)F)cc2)/C=C/c2ccc(C(F)(F)F)cc2)NC1`, for which the Potency in experiment [1] is 21.7 µM (active); in [3] it was 24.3 µM (active); in experiment [4], 21.7 µM (active); in [5], 19.3 µM (active); in experiment [7] it was 17.2 µM (active); in experiment [8] it was 27.3 µM (active). Further, the Potency in experiment [18] was 21.9 µM (active); in [13], 25.3 µM (active); in experiment [14] it was 13.7 µM (active); in experiment [15], 17.4 µM (active); in experiment [20] it was 38.9 µM (active). The Potency entry in experiment [2], in [6], in experiment [9], in experiment [10] and in experiment [16] was “inactive” in each case. In addition, the activity change, positive = activation in [19] was -76.2%.
Turning to `CC(Cc1ccc(C(C)(C)C)cc1)CN1C[C@@H](C)O[C@@H](C)C1` (some centres undefined), the Potency result in experiment [1], in [2], in [3], in experiment [4], in experiment [5] and in experiment [6] was “inactive” throughout. Moreover, the Potency result in [7], in experiment [8], in experiment [9], in [15] and in experiment [17] was “inactive” each time. Moreover, the activity change, positive = activation in [19] is -8.81%.
As to `C1CCC2CCCCC2C1` (centres undefined), the Potency result in experiment [1], in experiment [2], in experiment [3], in experiment [4], in experiment [5] and in experiment [6] was “inactive” each time. Also, the Potency entry in experiment [7], in experiment [8], in experiment [9], in [18], in experiment [13] and in experiment [14] was “inactive” each time. Besides, the Potency entry in experiment [15], in experiment [20], in experiment [16] and in experiment [17] was “inactive” each time. Besides, the compound was called inactive in [12]. Moreover, in experiment [19], the activity change, positive = activation is -0.0659%.
On to `Oc1ccc(I)cc1`, for which the Potency entry in [1], in experiment [2], in experiment [3], in [4], in experiment [5] and in [6] was “inactive” throughout. In addition, the Potency result in experiment [7], in experiment [10], in experiment [18], in [11], in [13] and in [15] was “inactive” in each case. Further, the Potency result in [20] and in experiment [17] was “inactive” throughout. In [12], the call was inactive.

The values are drawn from PubChem BioAssay (Tox21).
